Test results as given in PubChem BioAssay AID1347074 (Center for Chemical Genomics, University of Michigan, 2019).
In all, about 47,000 compounds went through this assay and about 2,800 (6%) were called active. This is one part of a sample in which actives are shown more often than they occur. No stated cut-off is given here; in the data, active means z-score above about 3 (passing the limit was not always enough); inactive means the rest.

biological target: Endoribonuclease Dicer (Homo sapiens) (UniProt Q9UPY3); test: Dicer cleavage of pre-miR-21 blockers – biochemical, cat-ELCCA, chemiluminescence, primary screen (AID 1347074); details: cat-ELCCA pre-miR-21 Dicer processing, at 25 µM, hits give high values;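 further: plate controls were vehicle for no effect and no enzyme for full effect; higher signal means more uncleaved substrate so more Dicer inhibition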
Sequence (Q9UPY3 whole entry, looked up): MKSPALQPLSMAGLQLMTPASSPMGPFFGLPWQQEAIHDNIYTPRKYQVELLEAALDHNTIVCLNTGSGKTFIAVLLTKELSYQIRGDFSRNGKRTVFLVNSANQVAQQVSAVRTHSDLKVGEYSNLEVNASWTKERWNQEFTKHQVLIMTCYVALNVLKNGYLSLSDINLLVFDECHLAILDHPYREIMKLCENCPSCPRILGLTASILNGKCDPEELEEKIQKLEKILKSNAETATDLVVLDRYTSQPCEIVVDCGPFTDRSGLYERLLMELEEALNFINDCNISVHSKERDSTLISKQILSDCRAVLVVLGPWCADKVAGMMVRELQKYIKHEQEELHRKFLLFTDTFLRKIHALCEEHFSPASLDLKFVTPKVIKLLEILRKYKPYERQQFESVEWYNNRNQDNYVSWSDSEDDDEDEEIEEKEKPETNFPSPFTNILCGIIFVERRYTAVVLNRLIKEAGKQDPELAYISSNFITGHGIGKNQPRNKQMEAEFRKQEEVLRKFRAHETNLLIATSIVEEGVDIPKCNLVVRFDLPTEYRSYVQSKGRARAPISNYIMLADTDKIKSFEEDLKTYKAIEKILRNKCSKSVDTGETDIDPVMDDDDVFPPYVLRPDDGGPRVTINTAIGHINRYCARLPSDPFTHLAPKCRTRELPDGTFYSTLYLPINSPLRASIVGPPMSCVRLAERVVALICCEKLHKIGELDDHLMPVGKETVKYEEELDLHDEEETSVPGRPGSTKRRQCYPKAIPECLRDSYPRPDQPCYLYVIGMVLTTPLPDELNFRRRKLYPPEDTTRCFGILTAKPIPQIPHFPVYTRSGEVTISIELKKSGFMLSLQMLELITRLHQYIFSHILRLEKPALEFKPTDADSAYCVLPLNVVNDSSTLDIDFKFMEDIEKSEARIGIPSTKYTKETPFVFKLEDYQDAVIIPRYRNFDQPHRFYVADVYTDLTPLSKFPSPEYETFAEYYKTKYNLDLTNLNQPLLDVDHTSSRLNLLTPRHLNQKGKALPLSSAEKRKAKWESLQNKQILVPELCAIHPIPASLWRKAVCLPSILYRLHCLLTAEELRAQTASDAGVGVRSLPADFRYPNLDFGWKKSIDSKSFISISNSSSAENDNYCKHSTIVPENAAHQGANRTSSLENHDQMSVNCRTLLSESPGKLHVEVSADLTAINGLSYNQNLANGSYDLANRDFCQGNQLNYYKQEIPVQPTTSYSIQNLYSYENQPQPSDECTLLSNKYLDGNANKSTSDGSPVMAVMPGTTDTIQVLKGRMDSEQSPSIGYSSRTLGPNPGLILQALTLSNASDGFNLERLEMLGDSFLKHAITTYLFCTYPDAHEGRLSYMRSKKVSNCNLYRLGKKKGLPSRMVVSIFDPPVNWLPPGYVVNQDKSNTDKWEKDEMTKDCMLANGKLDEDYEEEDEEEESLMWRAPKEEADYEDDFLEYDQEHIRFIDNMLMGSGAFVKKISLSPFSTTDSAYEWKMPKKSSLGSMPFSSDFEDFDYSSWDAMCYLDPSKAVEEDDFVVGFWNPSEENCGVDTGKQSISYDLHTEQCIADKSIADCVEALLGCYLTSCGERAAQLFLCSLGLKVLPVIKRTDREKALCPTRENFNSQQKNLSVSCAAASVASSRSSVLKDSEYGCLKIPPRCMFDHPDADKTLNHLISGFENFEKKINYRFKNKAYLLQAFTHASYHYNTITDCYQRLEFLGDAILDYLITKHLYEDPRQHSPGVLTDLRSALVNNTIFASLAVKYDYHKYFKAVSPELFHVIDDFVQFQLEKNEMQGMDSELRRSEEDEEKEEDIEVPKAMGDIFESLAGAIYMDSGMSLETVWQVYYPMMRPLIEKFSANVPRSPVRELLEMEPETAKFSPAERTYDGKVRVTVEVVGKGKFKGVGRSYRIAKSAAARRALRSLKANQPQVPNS

Row | SMILES | z-score
1 | N#C/C(=C\N1CCc2ccccc21)C(=O)c1cccc(C(F)(F)F)c1 | -2.08 (inactive)
2 | Cc1c(C)c(C)c(CSCC(=O)N/N=C/C=C/c2ccccc2)c(C)c1C | 1.61 (inactive)
3 | Cc1nc2ccccc2n1C1CC(=O)N(c2ccccc2)C1=O (centres undefined) | 0.3 (inactive)
4 | CCOC(=O)c1ccc(NCN2C(=O)c3ccccc3C2=O)cc1 | 0.49 (inactive)
5 | O=C(Nc1ccc2c(c1)OCC1CCCN21)C1=Cc2ccccc2OC1 (centres undefined) | 4.37 (active)
6 | COC(=O)c1ccc([C@@H]2Nc3ccc(F)cc3[C@@H]3C=CC[C@@H]32)cc1 | 0.68 (inactive)
7 | Cc1cc(N2C(=O)CC(C)(C)CC2=O)n(C)n1 | -0.86 (inactive)
8 | Cc1ccc(S(=O)(=O)NC(=O)Nc2nc(-c3ccc(F)c(F)c3)cs2)cc1 | -0.18 (inactive)
9 | O=C(O)C1CC(=O)N(c2cccc(Cl)c2)C1 (centres undefined) | 8.4 (active)
10 | O=C(NCc1ccco1)c1nc2ncccn2n1 | 0.13 (inactive)
11 | O=C(Nc1ccc2oc(-c3ccncc3)nc2c1)c1sc2ccccc2c1Cl | 0.13 (inactive)
12 | O=C(O)CCc1nc2ccccc2[nH]c1=O | -2.59 (inactive)
13 | CN(C)C(=O)Sc1nnc(C2CC2)n1-c1ccc(Cl)cc1 | 15.9 (inactive)
14 | Oc1ccccc1C=NCCCN=Cc1ccccc1O | 4.14 (active)
15 | N#Cc1ccsc1N1C(=O)c2ccccc2C1=O | 0.31 (inactive)
16 | CC(C)=Cc1nc2cccc(F)c2c(=O)o1 | 0.25 (inactive)
17 | CC(C)N1CNc2nc3ccccc3n2C1 | 1.6 (inactive)
18 | Cc1ccc(S(=O)(=O)Nc2ccc3ncccc3c2)cc1 | 0.32 (inactive)
19 | CCCCc1ccc(S(N)(=O)=O)cc1 | -0.91 (inactive)
20 | CCn1nc(C)cc1-c1n[nH]c(=S)n1-c1ccccc1 | -0.98 (inactive)
21 | O=C(c1cccs1)N1CCN(Cc2ccc3c(c2)OCO3)CC1 | 0.63 (inactive)
22 | O=C(Nc1sc2c(c1C(=O)O)CCCC2)c1cc2ccccc2o1 | 0.75 (inactive)
23 | O=C(Nc1cccc(Br)c1)c1csc2c1CCCC2 | 5.59 (active)
24 | CCCCC(=O)N(c1ccc2oc(=O)sc2c1)S(=O)(=O)c1ccc(F)cc1 | 3.38 (active)
25 | COC(=O)C1=C(c2ccccc2)C(c2ccccc2)=C(C(=O)OC)C1=O | 3.2 (active)
26 | CCCCCOC(=O)COc1ccc2c(=O)c(Oc3cccc(C)c3)coc2c1 | -1.17 (inactive)
27 | O=C(CC1(O)C(=O)N(CCc2ccccc2)c2ccccc21)c1cccc(-n2cccc2)c1 (centres undefined) | -0.51 (inactive)
28 | CCOC(=O)C1=C(O)CSC1=Nc1ccc(F)cc1 | 2.03 (inactive)
29 | COc1nc(NC(C)(C)C)nc(Oc2ccc(=O)[nH]n2)n1 | -0.91 (inactive)
